# Tests used:
# [1] = molecular target: Casein kinase I isoform gamma-2 (Homo sapiens) (UniProt P78368); conditions: at 1 µM
# [2] = molecular target: Casein kinase I isoform gamma-3 (Homo sapiens) (UniProt Q9Y6M4); conditions: at 0.1 µM
# [3] = molecular target: Casein kinase I isoform gamma-3 (Homo sapiens) (UniProt Q9Y6M4); conditions: at 1 µM
# [4] = molecular target: Cyclin-dependent kinase 1 (Homo sapiens) (UniProt P06493); conditions: at 0.1 µM
# [5] = molecular target: Cyclin-dependent kinase 1 (Homo sapiens) (UniProt P06493); conditions: at 1 µM
# [6] = molecular target: Cyclin-dependent kinase 2 (Homo sapiens) (UniProt P24941); conditions: at 0.1 µM
# [7] = molecular target: Cyclin-dependent kinase 2 (Homo sapiens) (UniProt P24941); conditions: at 1 µM
# [8] = molecular target: Cyclin-dependent kinase 2 (Homo sapiens) (UniProt P24941); conditions: at 0.1 µM; remark: listed apart in the source
# [9] = molecular target: Cyclin-dependent kinase 2 (Homo sapiens) (UniProt P24941); conditions: at 1 µM; remark: listed apart in the source
# [10] = molecular target: T1, CDK3/Cyclin E (Homo sapiens) (UniProt P24864+Q00526); conditions: at 0.1 µM
# [11] = molecular target: T1, CDK3/Cyclin E (Homo sapiens); conditions: at 1 µM
# [12] = molecular target: Cyclin-dependent kinase 4 (Homo sapiens) (UniProt P11802); conditions: at 0.1 µM
# [13] = molecular target: Cyclin-dependent kinase 4 (Homo sapiens) (UniProt P11802); conditions: at 1 µM
# [14] = molecular target: Cyclin-dependent kinase 5 (Homo sapiens) (UniProt Q00535); conditions: at 0.1 µM
# [15] = molecular target: Cyclin-dependent kinase 5 (Homo sapiens) (UniProt Q00535); conditions: at 1 µM
# [16] = molecular target: Cyclin-dependent kinase 6 (Homo sapiens) (UniProt Q00534); conditions: at 0.1 µM
# [17] = molecular target: Cyclin-dependent kinase 6 (Homo sapiens) (UniProt Q00534); conditions: at 1 µM
# [18] = molecular target: Dual specificity protein kinase CLK2 (Homo sapiens) (UniProt P49760); conditions: at 0.1 µM
# [19] = molecular target: Dual specificity protein kinase CLK2 (Homo sapiens) (UniProt P49760); conditions: at 1 µM
# [20] = molecular target: Dual specificity protein kinase CLK3 (Homo sapiens) (UniProt P49761); conditions: at 0.1 µM
# Chain of Dual specificity protein kinase CLK3 (Homo sapiens) (P49761 whole entry, looked up): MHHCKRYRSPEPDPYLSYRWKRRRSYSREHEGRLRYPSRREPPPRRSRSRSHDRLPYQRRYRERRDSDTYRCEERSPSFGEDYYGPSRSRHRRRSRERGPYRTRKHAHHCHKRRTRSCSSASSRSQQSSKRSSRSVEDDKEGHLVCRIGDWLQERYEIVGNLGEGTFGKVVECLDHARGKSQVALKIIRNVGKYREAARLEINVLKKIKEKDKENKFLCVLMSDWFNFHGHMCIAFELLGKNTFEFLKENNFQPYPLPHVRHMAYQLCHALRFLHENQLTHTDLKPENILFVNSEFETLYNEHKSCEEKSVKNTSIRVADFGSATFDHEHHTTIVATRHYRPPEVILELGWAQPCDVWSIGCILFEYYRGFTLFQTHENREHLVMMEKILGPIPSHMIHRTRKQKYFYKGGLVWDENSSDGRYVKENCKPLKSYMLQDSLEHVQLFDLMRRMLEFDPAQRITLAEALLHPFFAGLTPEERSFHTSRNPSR
# Chain of Cyclin-dependent kinase 6 (Homo sapiens) (Q00534 whole entry): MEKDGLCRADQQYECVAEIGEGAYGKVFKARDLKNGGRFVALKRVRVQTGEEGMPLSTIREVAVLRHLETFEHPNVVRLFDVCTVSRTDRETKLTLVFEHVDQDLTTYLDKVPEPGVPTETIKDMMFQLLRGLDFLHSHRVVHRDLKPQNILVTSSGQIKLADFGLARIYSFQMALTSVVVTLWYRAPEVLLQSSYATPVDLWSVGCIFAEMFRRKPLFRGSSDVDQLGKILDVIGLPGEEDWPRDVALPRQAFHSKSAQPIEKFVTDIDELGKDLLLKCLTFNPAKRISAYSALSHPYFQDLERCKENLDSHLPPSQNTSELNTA
# Chain of Dual specificity protein kinase CLK2 (Homo sapiens) (P49760 whole entry, looked up): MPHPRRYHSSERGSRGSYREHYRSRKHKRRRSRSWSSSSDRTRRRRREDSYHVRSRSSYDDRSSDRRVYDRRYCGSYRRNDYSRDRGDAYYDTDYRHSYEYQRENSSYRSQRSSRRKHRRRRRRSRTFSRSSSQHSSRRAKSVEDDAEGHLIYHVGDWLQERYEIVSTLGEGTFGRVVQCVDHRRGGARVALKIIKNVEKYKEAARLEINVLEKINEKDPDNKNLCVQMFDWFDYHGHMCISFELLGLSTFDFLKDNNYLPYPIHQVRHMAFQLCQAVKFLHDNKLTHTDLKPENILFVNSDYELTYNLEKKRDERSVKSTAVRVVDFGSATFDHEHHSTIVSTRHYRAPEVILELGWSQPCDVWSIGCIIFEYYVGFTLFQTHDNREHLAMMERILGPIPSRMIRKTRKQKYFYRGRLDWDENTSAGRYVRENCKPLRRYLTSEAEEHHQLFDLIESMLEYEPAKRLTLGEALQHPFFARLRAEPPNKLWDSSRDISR
# Chain of Cyclin-dependent kinase 5 (Homo sapiens) (Q00535 whole entry, looked up): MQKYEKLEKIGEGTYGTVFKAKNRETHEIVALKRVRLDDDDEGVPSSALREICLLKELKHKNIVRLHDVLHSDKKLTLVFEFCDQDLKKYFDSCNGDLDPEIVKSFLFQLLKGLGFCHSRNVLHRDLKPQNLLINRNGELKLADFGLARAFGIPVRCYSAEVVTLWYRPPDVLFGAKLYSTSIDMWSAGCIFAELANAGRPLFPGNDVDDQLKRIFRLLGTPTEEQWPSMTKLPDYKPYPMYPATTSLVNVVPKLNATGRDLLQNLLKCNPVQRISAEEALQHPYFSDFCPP
# Chain of Casein kinase I isoform gamma-2 (Homo sapiens) (P78368 whole entry, looked up, canonical isoform): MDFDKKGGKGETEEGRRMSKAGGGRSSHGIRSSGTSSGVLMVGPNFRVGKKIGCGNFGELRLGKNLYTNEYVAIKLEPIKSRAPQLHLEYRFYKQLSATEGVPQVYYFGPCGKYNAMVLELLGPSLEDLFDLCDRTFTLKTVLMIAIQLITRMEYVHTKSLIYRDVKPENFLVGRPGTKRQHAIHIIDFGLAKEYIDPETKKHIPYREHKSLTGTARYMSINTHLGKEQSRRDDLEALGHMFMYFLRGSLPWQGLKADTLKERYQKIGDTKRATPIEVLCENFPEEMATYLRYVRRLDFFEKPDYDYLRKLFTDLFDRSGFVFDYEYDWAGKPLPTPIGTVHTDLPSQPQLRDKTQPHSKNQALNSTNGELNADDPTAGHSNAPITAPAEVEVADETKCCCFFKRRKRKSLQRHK
# T1 sequence (P24864 whole entry, looked up): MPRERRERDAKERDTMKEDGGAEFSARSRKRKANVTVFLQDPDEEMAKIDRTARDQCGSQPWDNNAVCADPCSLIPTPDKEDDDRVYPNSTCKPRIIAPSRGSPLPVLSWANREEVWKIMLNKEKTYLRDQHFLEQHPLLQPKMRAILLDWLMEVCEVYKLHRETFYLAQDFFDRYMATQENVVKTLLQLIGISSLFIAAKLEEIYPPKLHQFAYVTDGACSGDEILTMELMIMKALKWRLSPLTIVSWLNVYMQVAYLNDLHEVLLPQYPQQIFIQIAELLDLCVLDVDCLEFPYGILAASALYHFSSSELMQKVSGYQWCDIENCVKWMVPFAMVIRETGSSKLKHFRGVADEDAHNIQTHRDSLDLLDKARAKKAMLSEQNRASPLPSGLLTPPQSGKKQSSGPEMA
# T1 sequence (Q00526 whole entry, looked up): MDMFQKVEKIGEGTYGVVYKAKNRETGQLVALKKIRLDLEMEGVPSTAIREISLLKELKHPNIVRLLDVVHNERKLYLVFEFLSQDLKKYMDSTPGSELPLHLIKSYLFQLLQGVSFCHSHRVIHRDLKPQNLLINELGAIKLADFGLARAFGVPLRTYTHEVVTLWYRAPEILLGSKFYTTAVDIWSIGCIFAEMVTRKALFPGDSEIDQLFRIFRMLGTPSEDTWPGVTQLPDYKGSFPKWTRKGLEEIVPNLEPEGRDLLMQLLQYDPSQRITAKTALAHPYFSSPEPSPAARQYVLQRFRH
# Chain of Cyclin-dependent kinase 4 (Homo sapiens) (P11802 whole entry): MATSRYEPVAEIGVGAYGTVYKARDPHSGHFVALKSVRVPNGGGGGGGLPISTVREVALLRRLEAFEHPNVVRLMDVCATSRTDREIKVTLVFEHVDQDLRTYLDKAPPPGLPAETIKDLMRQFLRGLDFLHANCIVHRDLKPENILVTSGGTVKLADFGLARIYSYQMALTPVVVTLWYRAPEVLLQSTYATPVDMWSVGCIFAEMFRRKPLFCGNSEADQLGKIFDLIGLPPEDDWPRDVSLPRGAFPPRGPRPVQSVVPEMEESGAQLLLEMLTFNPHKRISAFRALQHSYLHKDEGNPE
# Chain of Casein kinase I isoform gamma-3 (Homo sapiens) (Q9Y6M4 whole entry, looked up, canonical isoform): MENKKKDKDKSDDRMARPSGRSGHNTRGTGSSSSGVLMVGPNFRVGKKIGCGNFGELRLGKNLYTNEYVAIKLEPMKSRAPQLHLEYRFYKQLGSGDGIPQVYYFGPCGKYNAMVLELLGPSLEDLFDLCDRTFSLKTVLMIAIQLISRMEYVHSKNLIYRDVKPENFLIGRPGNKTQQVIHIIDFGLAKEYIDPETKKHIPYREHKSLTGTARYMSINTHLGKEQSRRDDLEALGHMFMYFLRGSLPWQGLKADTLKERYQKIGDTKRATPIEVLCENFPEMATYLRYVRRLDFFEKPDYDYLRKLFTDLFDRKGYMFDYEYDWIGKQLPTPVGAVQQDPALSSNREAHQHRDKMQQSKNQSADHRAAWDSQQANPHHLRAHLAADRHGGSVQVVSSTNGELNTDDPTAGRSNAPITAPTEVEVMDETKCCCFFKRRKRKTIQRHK
# Chain of Cyclin-dependent kinase 1 (Homo sapiens) (P06493 whole entry, looked up): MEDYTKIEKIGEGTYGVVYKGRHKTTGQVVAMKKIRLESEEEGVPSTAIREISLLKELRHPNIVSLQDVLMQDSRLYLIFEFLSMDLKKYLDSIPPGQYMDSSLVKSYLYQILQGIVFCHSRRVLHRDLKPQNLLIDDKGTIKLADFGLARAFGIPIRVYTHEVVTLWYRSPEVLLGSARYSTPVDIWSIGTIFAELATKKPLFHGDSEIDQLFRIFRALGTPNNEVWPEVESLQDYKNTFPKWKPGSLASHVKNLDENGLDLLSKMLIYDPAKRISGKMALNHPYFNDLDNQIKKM
Structure (SMILES),inhibition [1],inhibition [2],inhibition [3],inhibition [4],inhibition [5],inhibition [6],inhibition [7],inhibition [8],inhibition [9],inhibition [10],inhibition [11],inhibition [12],inhibition [13],inhibition [14],inhibition [15],inhibition [16],inhibition [17],inhibition [18],inhibition [19],inhibition [20]
NCc1ccc(-n2c(-c3nonc3N)nc3cnccc32)cc1,7.87%,2.05%,10.7%,3.12%,10.5%,5.13%,30.4%,10.1%,31.4%,6.87%,6.36%,5.03%,10.2%,4.76%,11.9%,-0.37%,5.55%,6.2%,28.7%,2.13%
O=C(Nc1n[nH]c2cc(-c3ccccc3)ccc12)C1CC1,4.84%,4.39%,4.52%,0.9%,5.76%,3.52%,11.2%,4.57%,8.54%,2.98%,4.6%,3.5%,9.81%,1.28%,5.17%,1.28%,23.7%,1.71%,2.28%,0.78%
O=C(Nc1n[nH]c2cc(-c3cc(F)ccc3F)ccc12)C1CC1,3.38%,1.27%,2.99%,1.12%,7.47%,2.01%,17.3%,2.48%,11.6%,2.32%,5.19%,1.96%,8.77%,0.68%,5.38%,4.69%,39.6%,-0.48%,1.29%,0.11%
Nc1nccc(-c2c(-c3ccc(F)cc3)ncn2C2CCC(O)CC2)n1 (stereo not given),3.41%,-1.07%,10.8%,0.17%,5.68%,-0.46%,-4.73%,0.06%,1.24%,-1%,-0.81%,0.24%,1.17%,0.55%,1.98%,1.41%,1.1%,1.54%,0.55%,1.02%
Fc1ccc(-c2ncn(C3CCNCC3)c2-c2ccnc(Oc3ccc4c(c3)OCO4)n2)cc1,9.12%,4.73%,17.9%,0.2%,1.39%,1.83%,3.44%,3.24%,6.04%,-0.22%,-0.86%,1.48%,3.63%,0.16%,1.51%,1.03%,2.27%,0.55%,0.01%,0.88%
COc1ccc(C2=C(N3CCc4ccccc43)C(=O)NC2=O)cc1,4.63%,1.81%,3.33%,1.56%,3.2%,3.48%,3.47%,4.49%,6.31%,3.69%,-1.35%,3.95%,4.61%,1.51%,3.83%,4.88%,7.18%,0.19%,7.06%,2.88%
C[C@@H](Oc1cc(-n2cnc3ccc(OC4CCN(C)CC4)cc32)sc1C(N)=O)c1ccccc1Cl,-0.19%,-1.77%,-4.38%,-1.71%,-2.15%,-1.38%,-0.94%,-0.63%,2.09%,-3.54%,0.13%,-0.83%,-0.3%,-2.91%,-2.26%,-5.27%,-2.7%,3.05%,6.53%,-2.76%
O=C(Nc1n[nH]c2nc(-c3ccc(O)cc3)c(Br)cc12)C1CC1,7.38%,1.39%,4.72%,24.2%,64.2%,63.1%,108%,36.5%,73%,27.5%,78.2%,42%,73.9%,14.7%,55.3%,38.9%,74.7%,1.45%,5.65%,2.91%
COc1cc2ncn(-c3cc(OCc4cccs4)c(C(N)=O)s3)c2cc1OC,-1.86%,-0.97%,-0.06%,-2.79%,-0.17%,-2.8%,6.63%,-0.55%,4.77%,1.28%,2.15%,-2.57%,-2.26%,-2.83%,-2.03%,-5.45%,-6.37%,2.46%,6.46%,-1.61%
CNC(=O)c1cncc(/C=C/c2c(C)cccc2C)c1,-0.99%,-1.38%,-0.55%,-3.38%,1.17%,-3.98%,4.82%,-1.1%,-2.25%,-0.48%,-0.8%,-2.46%,-1.6%,-2.99%,-1.16%,3.56%,0.79%,0.58%,-1.19%,-2%
COc1cccc(-n2cnc3c(N/N=C/c4ccncc4)ncnc32)c1,-5.36%,-3.39%,-3.3%,-3.5%,0.55%,-3.99%,8.02%,-3.22%,-2.32%,-0.66%,0.9%,-6.94%,-4.27%,-3.69%,-0.49%,-0.76%,-8.82%,3.04%,5.72%,-3.93%
COc1cccc(/C=N/Nc2ncnc3c2cnn3-c2cccc(OC)c2)c1,3.85%,2.41%,1.09%,1.12%,4.16%,1.78%,5.08%,2.49%,3.83%,-2.31%,-2.86%,2.17%,4.46%,0.77%,3.98%,-0.23%,1.15%,0.01%,0.99%,0.55%
c1ccc(-c2n[nH]cc2-c2ccnc(-c3ccc(OCCN4CCOCC4)cc3)c2)nc1,-2.28%,-0.5%,2.07%,5.08%,4.83%,0.41%,0.03%,4.78%,4.73%,5.94%,3.2%,5.35%,6.08%,5.7%,4.87%,1.73%,4.81%,2.87%,3.2%,0.66%

# Source: ChEMBL document CHEMBL1961873, “Compounds: GSK PKIS; Assays: Nanosyn kinase panel” (2012)
